Bioassay records: PubChem, Buhrlage Lab, Dana-Farber Cancer Institute and Novartis Institutes for BioMedical Research (Cambridge, Mass)
USP10 block: human USP10 deubiquitinase inhibition. inhibition, % at 20 µM. 1.1% of 47,000 active. purified USP10, Ub-rhodamine fluorescence, 60 min. Q14694. AID 1645856
USP7 block: inhibitors of human USP7 deubiquitinase. Q93009. purified USP7, Ub-rhodamine cleavage fluorescence. inhibition, % at 20 µM. 0.3% of 47,000 active. AID 1645854
UCHL1 inh: blocks human UCHL1 ubiquitin-rhodamine cleavage; P09936; purified UCHL1, Ub-rhodamine cleavage fluorescence; inhibition, % at 20 µM; 0.2% of 47,000 active; AID 1645859
USP8 block: human USP8 deubiquitinase inhibition; 4.2% of 47,000 active; inhibition, % at 20 µM; purified USP8, Ub-rhodamine cleavage fluorescence, 30 min; P40818
Target sequence (P40818 whole entry, looked up): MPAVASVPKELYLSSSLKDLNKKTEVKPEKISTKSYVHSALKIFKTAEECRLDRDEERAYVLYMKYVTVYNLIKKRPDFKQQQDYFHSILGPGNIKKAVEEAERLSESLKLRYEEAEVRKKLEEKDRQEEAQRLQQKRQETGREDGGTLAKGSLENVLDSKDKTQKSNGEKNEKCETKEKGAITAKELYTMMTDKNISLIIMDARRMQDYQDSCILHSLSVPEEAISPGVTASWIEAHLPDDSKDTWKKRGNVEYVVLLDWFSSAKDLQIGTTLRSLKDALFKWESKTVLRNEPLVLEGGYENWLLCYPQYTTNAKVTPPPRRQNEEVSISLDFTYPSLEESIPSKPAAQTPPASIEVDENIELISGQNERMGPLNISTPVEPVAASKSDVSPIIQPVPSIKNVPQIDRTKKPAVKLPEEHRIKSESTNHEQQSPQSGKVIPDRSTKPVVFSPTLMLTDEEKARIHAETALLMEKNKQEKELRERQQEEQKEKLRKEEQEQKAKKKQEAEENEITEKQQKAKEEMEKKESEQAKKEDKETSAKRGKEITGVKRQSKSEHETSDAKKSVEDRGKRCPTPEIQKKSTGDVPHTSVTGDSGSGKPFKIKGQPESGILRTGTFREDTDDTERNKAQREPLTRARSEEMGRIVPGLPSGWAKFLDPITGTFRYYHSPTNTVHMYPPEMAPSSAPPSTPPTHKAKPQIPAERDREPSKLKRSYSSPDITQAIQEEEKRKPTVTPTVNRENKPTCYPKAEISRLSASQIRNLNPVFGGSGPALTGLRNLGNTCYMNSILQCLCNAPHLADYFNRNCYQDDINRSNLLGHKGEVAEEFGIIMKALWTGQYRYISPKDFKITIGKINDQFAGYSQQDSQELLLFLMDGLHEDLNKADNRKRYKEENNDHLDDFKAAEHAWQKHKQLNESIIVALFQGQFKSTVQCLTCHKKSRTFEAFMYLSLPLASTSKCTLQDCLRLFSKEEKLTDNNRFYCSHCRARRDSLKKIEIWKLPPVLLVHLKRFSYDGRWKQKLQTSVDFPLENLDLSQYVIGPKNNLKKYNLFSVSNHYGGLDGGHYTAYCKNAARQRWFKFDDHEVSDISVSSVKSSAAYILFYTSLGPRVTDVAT
The depositor's hits bear a star. Rows were chosen to be rich in hits. Some 5% of all compounds tested hit in one or more screens of this group. Rule as the data show it: active = inhibition above about 30%; inactive = the rest.

SMILES | USP10 block | USP7 block | UCHL1 inh | USP8 block
CCOc1ccc(-c2cnc(NCc3cccc(C)c3)n2C)cc1 | -4.2 | -9.7 | -5.2 | 53.2*
COc1ccc(-c2nc(-c3ccc(-c4ccc(C)cc4)nc3OC)no2)cc1OC | -0.3 | -13.6 | -19.7 | -34.8
CC1CCN(S(=O)(=O)c2cn(Cc3noc(-c4n[nH]c5c4CCCC5)n3)cn2)CC1 | -0.3 | -9.9 | -0.5 | -8.3
CC(C)(C)c1ccc(Cn2nnc3c(=O)[nH]c(C4CCN(S(=O)(=O)c5ccc(S(=O)(=O)NC6CC6)cc5)CC4)nc32)cc1 | 29.0 | 13.9 | 10.5 | 32.6*
CC(Sc1nc2ncc(Cl)cc2[nH]1)C(=O)Nc1ccc2c(c1)OCO2 (centres undefined) | -7.1 | 4.5 | 1.2 | 37.5*
COc1ccc(NC(=O)Cn2c(=O)n(Cc3ccco3)c(=O)c3ccc(C(=O)NC4CCCC4)cc32)cc1 | 49.0* | 13.3 | 0.7 | 60.2*
NCCCC(N)CC(=O)NCCCC(N)CC(=O)NCCCC(N)CC(=O)NCCCC(N)CC(=O)NCCCC(N)CC(=O)NCCCC(N)CC(=O)NC1C(NC2=N[C@@H]3C(=O)NC[C@@H](O)[C@H]3N2)OC(CO)C(OC(N)=O)C1O (some centres undefined) | -3.1 | 7.7 | -1.0 | -4.7
Cc1cccnc1CN1CCCC(c2nccnc2Nc2cnccn2)C1 (centres undefined) | -2.1 | 0.1 | -1.6 | -47.3
COc1ccc(NC(=O)CSc2nc3ccccc3c3nc(C)nn23)cc1OC | -0.3 | 5.7 | 5.4 | 41.3*
Nc1ncnc2c1ncn2[C@@H]1O[C@H](CO)C[C@@H]1O | 28.3 | 30.3* | 16.4 | 17.3
CCOc1ccccc1NC(=O)Cn1c(=O)n(CCC(=O)NC2CCCC2)c(=O)c2ccccc21 | 2.0 | 2.8 | 0.7 | 25.7
CC(C)(C)C(=O)C1C2C(=O)N(c3ccc4c(c3)OCO4)C(=O)C2C2c3ccccc3C=CN12 (centres undefined) | 20.8 | -27.4 | 11.1 | 53.3*
O=C(CCCCCn1c(=O)[nH]c2ccccc2c1=O)NCc1ccccc1Cl | 1.8 | 1.3 | 2.1 | 28.1
O=C(Cn1nc(-c2ccc3c(c2)OCCO3)ccc1=O)Nc1ccc(Oc2ccccc2)cc1 | 12.1 | 6.5 | 3.9 | 3.2
c1ccc(-n2nnc(-c3noc(-c4ccccn4)n3)c2-c2ccncc2)cc1 | 4.0 | 1.4 | -0.2 | 32.1*
COc1ccc(C2/C(=C(\O)c3ccccc3)C(=O)C(=O)N2c2nc3ccc(F)cc3s2)cc1 (centres undefined) | 41.5* | 0.7 | -2.2 | 7.5
COc1ccc(NC(=O)Cn2cc(C(=O)c3ccc(OC)cc3)c(=O)c3cc4c(cc32)OCCO4)cc1 | 5.8 | 8.1 | 5.7 | 44.4*
Cc1cc(-c2cnc(NCCCN3CCOCC3)nc2[C@@H]2CCCO2)on1 | 1.0 | 1.6 | -2.0 | -1.2
CC(C)(C)C(=O)Nc1sc2c(c1-c1nc3ccccc3[nH]1)CCCC2 | -5.0 | 1.6 | 2.0 | 22.8
CC1Cc2ccccc2N1S(=O)(=O)c1cccc(C(=O)OCC(=O)Nc2ccc3c(c2)OCO3)c1 (centres undefined) | 8.4 | 7.5 | 0.7 | 37.5*
CC(C)CCCCCCCCCCC(=O)N(C)[C@H](CO)C(=O)N[C@H](C)C(=O)NCC(=O)N(C)C1C(=O)N[C@@H](C)C(=O)NC(C(=O)O)Cc2ccc(O)c(c2)-c2cc1ccc2O (some centres undefined) | 60.4* | -24.1 | 0.0 | 0.9
O=C(Oc1ccccc1Br)c1cc(-c2ccc3c(c2)OCCO3)on1 | -6.9 | -74.1 | -3.9 | 51.7*
COC(=O)c1ccccc1NC(=O)Cn1c(=O)n(Cc2ccc(C(=O)NCc3ccco3)cc2)c(=O)c2ccccc21 | 32.4* | 13.8 | 9.9 | 38.7*
COc1ccc(CCNC(=O)CCCCn2c(=O)c3ccccc3n(Cc3cccc(Cl)c3)c2=O)cc1OC | 1.3 | 6.5 | 5.2 | 2.5
CC1(C)Cc2c(sc3nc(Cc4ccccc4)nc(SCC(=O)NC(c4ccccc4)c4ccccc4)c23)CO1 | 16.5 | 4.0 | -0.8 | 25.6
SMILES | USP10 block | USP7 block | UCHL1 inh | USP8 block
O=C(Cn1cnc2sc3c(c2c1=O)CCC3)N1CCc2ccccc21 | -0.1 | -0.5 | 0.0 | 48.2*
Cc1ccc(S(=O)(=O)N2CCC3(CC2)NC(=O)c2ccccc2N3)cc1C | 1.2 | 5.1 | 2.6 | 7.2
Cc1nc(CN2CCO[C@@H]3CN(C(=O)NC(C)C)CC[C@@H]3C2)cs1 | -1.3 | -2.0 | -4.4 | -53.1
COc1ccc2oc(C(=O)NC3CCCc4ccccc43)c(C)c2c1 (centres undefined) | 6.2 | 6.5 | 0.2 | 0.5
COc1ccccc1C(=O)NC1CCN(c2ccccc2)C1=O (centres undefined) | -0.1 | 2.1 | 1.0 | 1.7
CC(C)(C)OC(=O)N1Cc2ccccc2C[C@H]1C(=O)N1CCC(C(=O)N[C@H](CC(N)=O)C(=O)O)(c2ccccc2)CC1 | 1.2 | 3.9 | 4.2 | 50.2*
Cc1ccc(NC(=O)Cn2c(=O)n(CCCCC(=O)NCc3ccco3)c(=O)c3ccccc32)cc1C | 19.3 | 1.0 | -1.0 | 12.8
O=c1[nH]c2ccc(S(=O)(=O)N3CC4CCCN4C[C@@H]3CCO)cc2[nH]1 (some centres undefined) | -4.5 | 3.7 | 0.7 | -12.2
c1ccc(COc2ncnc3scc(-c4ccccc4)c23)cc1 | 3.5 | -1.7 | 0.9 | 12.4
O=C(c1ccncc1)N1CCC2(CC1)CC1(CO2)Nc2ccccc2-n2cccc21 (centres undefined) | -0.2 | -4.1 | -0.2 | 71.0*
Cc1nn(C)cc1C(=O)N1CCC2(CC1)CC1(CO2)Nc2ccccc2-n2cccc21 (centres undefined) | -2.0 | -0.1 | 0.0 | 56.8*
Cc1cccc(NC(=O)Nc2ccc(C)n(CC(=O)Nc3ccc(C)c(C)c3)c2=O)c1 | 42.5* | 9.8 | -1.3 | 73.8*
O=C(Cc1csc2nc(-c3ccccc3)cn12)Nc1ccccc1 | 3.8 | -1.4 | 3.9 | 3.1
Cc1ccc(-c2cc(NC(=O)C(C)C)c(=O)n(CC(=O)Nc3ccc(Cl)cc3)n2)cc1 | 10.3 | 6.5 | 5.3 | -11.1
COc1cccc2cc(C(=O)Nc3nc(-c4ccncc4)cs3)oc12 | 47.9* | 48.8* | 11.2 | 48.7*
NC(=O)c1nc(-c2cccnc2)nc2c1[nH]c(=O)n2-c1ccc2c(c1)OCO2 | 25.3 | 7.0 | 0.7 | 53.1*
Cn1c(=O)c2c(C(=O)Nc3cccc(Cl)c3)cc(=O)n(C)c2n(C)c1=O | -4.7 | 2.2 | 0.0 | 9.0
O=C(Nc1ccc(CN2CCOCC2)cc1)C1CCCN(c2ncccn2)C1 (centres undefined) | -2.5 | 2.9 | -0.6 | 6.9
CCc1csc(-c2cn(CC(=O)Nc3cc(C)ccc3C)cn2)n1 | 4.7 | 5.7 | 3.2 | 38.7*
CC(C)(C)n1ncc2c(=O)n(CC(=O)OCc3ccccc3)cnc21 | -0.9 | -0.1 | 1.0 | -3.3
COc1ccc(CC(=O)N2CCC3(CC2)NCCc2[nH]cnc23)cc1 | -5.0 | 1.8 | -0.4 | 24.3
O=C(NC1CCCC1)c1ccc2c(c1)N(Cc1cccc(Cl)c1)C(=O)c1ccccc1S2 | 6.2 | 4.7 | -0.5 | 0.1
Cc1cc(C)cc(N(CC(=O)NCc2ccc3c(c2)OCO3)C(=O)c2ccc3c(c2)OCCO3)c1 | 9.0 | 2.3 | 4.8 | 12.6
CCOC(=O)c1cnc2c(cnn2C)c1NCc1cccc(C(F)(F)F)c1 | 13.9 | 9.4 | 7.1 | 36.7*
CCCn1c(NC(=O)c2cccnc2)nc2ccccc21 | 0.2 | -16.1 | -1.4 | 3.0
CCc1cc2c(cc(C(=O)OC)n2CC(=O)Nc2ccc(C)cc2Cl)s1 | 6.2 | 3.3 | 0.8 | -3.9
CC(NC(=O)C1CCc2nc(N3CCCC3)ncc2C1)c1cccnc1 (centres undefined) | -3.4 | -1.0 | -2.3 | 0.1
Cc1cc(=O)n(C)c2c(O)c3c(cc12)c(C)cc(=O)n3C | 24.6 | -105.4 | 30.3* | 49.6*
CCN(c1ccc(NC(=O)CSc2nccc(=O)[nH]2)cc1)C(C)C | 2.6 | 6.0 | 6.0 | 58.8*
O=C(COc1ccc(F)cc1)Nc1noc(-c2ccccc2)n1 | 2.1 | 6.0 | 2.4 | 23.6
